From PubChem BioAssay (Tox21)
A number with no mark means an inactive call. Results filed as inconclusive are left out. Entries that show only a call come without a potency. Calls of active or inactive are those of the source. Unless noted, calls come from the whole dose curve; as a rule, active = well fitted curve in the direction sought with a large enough effect in the repeat runs; inconclusive = weak or mixed curves; inactive = no such curve, though single readings can be large; an effect the other way counts as inactive or inconclusive.

Assays:
[1] = qHTS assay to identify small molecule antagonists of the estrogen receptor alpha (ER-alpha) signaling pathway using the BG1 cell line in the presence of 0.1 nM 17-beta-estradiol - cell viability counter screen (AID 1259241); note: nearly all actives have a fitted effect of over 40% in size
Procedure, shortened: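 In this screen, hormone-deprived VM7Luc4E2 cells were seeded at 4,000 per well, dosed with compound and 0.1 nM estradiol final, and incubated 22 hr at 37C and 5% CO2; fluorogenic live-cell protease signal reported viability.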

[2] = qHTS assay to identify small molecule antagonists of the androgen receptor (AR) signaling pathway using the MDA cell line in the presence of 0.5 nM R1881 - cell viability counter screen (AID 1259242); note: nearly all actives have a fitted effect of over 45% in size
Procedure, shortened: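 MDA-kb2 cells (human breast carcinoma, stably carrying MMTV-luciferase reporter) were exposed to compounds with 0.5 nM R1881 (final) for 16 hr at 37C, 0% CO2; viability then read as live-cell protease fluorescence (CellTiter-Fluor, 30 min) in the same wells.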

[3] = qHTS assay to identify small molecule HDAC inhibitors (AID 1259364); note: nearly all actives have a fitted effect of over 45% in size; note: potency is the fitted concentration of half-maximal effect; for activity change, negative = inhibition: top concentration of the series differs between compounds
Procedure, shortened: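 Wild-type HCT-116 cells were plated overnight, exposed to compounds for 2 h at 37 °C, then given HDAC-Glo class I/II luminogenic reagent for 30 min at room temperature before luminescence was read.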

[4] = qHTS assay to identify small molecule HDAC inhibitors - cell viability counter screen (AID 1259365); note: series mostly up to about 92 µM; nearly all actives have a fitted effect of over 50% in size
Procedure, shortened: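 Measured quantity is CellTiter-Glo luminescence from wild-type HCT-116 cells after compound incubation of 2hr at 37C, 5% CO2; reagent developed 30min at room temperature.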

[5] = qHTS assay to identify small molecule agonists of the sonic hedgehog signaling (Shh) pathway - cell viability counter screen (AID 1259366); note: nearly all actives have a fitted effect of over 50% in size
Procedure, shortened: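 In quantitative high-throughput format, 3T3 Gli1-Luc cells were exposed to compounds for 24hr and multiplexed for viability using CellTiter-Fluor, incubated 1hr at 37C before the fluorescence read.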

[6] = qHTS assay to identify small molecule antagonists of the sonic hedgehog signaling (Shh) pathway - cell viability counter screen (AID 1259367); note: nearly all actives have a fitted effect of over 55% in size
Procedure, shortened: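 Cells: 3T3 Gli1-Luc, 2,000/well, 4 hr pre-incubation. Compounds in DMSO, then conditioned medium. Incubation 24 hr, 37C, 5% CO2. CellTiter-Fluor at 23 hr, 1 hr, fluorescence.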

[7] = qHTS assay to identify small molecule agonists of the sonic hedgehog signaling (Shh) pathway (AID 1259368; calls by dose curve; note: series mostly up to about 92 µM; nearly all actives have a fitted effect of over 15% in size)
Procedure, shortened: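 NIH/3T3-derived 3T3Gli1-Luc cells carrying a stably integrated Gli1 response element–firefly luciferase reporter were plated, left 4 hr at 37 C, then given compounds in DMSO for 24 hr. Luminescence was read 30 min after adding luciferase reagent.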

[8] = molecular target: Estrogen receptor beta (Homo sapiens) (UniProt Q92731); assay: qHTS assay to identify small molecule agonists of the estrogen receptor beta (ER-beta) signaling pathway (AID 1259377; active = well fitted activation curve with a large enough effect in the signal ratio in the repeat runs, not every such curve was filed as active; the % refers to the signal ratio; note: potency is the fitted concentration of half-maximal effect)
Procedure, shortened: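 Reporter cells (HEK293T, ER-beta-UAS-bla) receive compounds or DMSO after a 6 hr pre-incubation. They then incubate 16 hr at 37C/5% CO2, and fluorescence from LiveBLAzer B/G substrate is measured after 2 hours at room temperature.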

[9] = molecular target: Estrogen receptor beta (Homo sapiens) (UniProt Q92731); assay: qHTS assay to identify small molecule antagonists of the estrogen receptor beta (ER-beta) signaling pathway (AID 1259378; active = well fitted inhibition curve with a large enough effect in the signal ratio in the repeat runs, not every such curve was filed as active; the % refers to the signal ratio)
Procedure, shortened: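 Antagonist mode: compounds added to beta-lactamase reporter HEK293T ER-beta-UAS cells stimulated with E2 (1nM final), 16 hr at 37C. LiveBLAzer B/G FRET substrate, 2 hours room temperature, fluorescence read-out.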

[10] = qHTS assay to identify small molecule agonists of the androgen receptor (AR) signaling pathway in the presence of an antagonist - cell viability counter screen (AID 1259379); note: series mostly up to about 92 µM; nearly all actives have a fitted effect of over 25% in size
Procedure, shortened: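 MDA-kb2 human breast carcinoma cells (stable MMTV-luciferase, AR/GR responsive) were seeded 3,000 cells/well, pre-incubated 5 hr at 37C without CO2, then given 3.0uM nilutamide and compounds at 15 concentrations for 16 hr. Viability was read by CellTiter-Fluor fluorescence.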

[11] = qHTS assay to identify small molecule agonists of the estrogen receptor beta (ER-beta) signaling pathway - cell viability counter screen (AID 1259380); note: nearly all actives have a fitted effect of over 30% in size
Procedure, shortened: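 ER-beta-UAS-bla HEK293T cells in medium with 2% charcoal-stripped FBS were preincubated 6 hr at 37C, dosed with compound in DMSO for 16 hr, then after the bla read, CellTiter-Glo was added for 30 min at room temperature; luminescence recorded.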

[12] = qHTS assay to identify small molecule antagonists of the estrogen receptor beta (ER-beta) signaling pathway - cell viability counter screen (AID 1259382);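 note: HEK293T cells carrying ER-beta-UAS-bla reporter stimulated with estradiol; series mostly up to about 92 µM; nearly all actives have a fitted effect of over 55% in size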
Procedure, shortened: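 ER-beta-UAS-bla HEK293T cells (2,000/well, 2% charcoal-stripped FBS) were pre-incubated 6 hr at 37C, then given compound plus 1nM final 17-beta-estradiol for 16 hr. Viability was read in the same wells by CellTiter-Glo luminescence after 30 min at room temperature.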

[13] = molecular target: Estrogen receptor (Homo sapiens) (UniProt P03372); assay: qHTS assay to identify small molecule agonists of the estrogen receptor alpha (ER-alpha) signaling pathway in the presence of an antagonist (AID 1259383; calls by dose curve; note: top concentration of the series differs between compounds; nearly all actives have a fitted effect of over 15% in size)
Procedure, shortened: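 VM7Luc4E2 cells (endogenous full-length ER-alpha, 4×ERE-luciferase) were precultured 5 days in phenol red-free medium with 10% charcoal-stripped FBS, given 10.0nM ICI-182,780 (final), then treated with compounds at 15 concentrations for 22hr at 37C; luminescence read with ONE-Glo.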

[14] = qHTS assay to identify small molecule agonists or antagonists of the thyroid stimulating hormone receptor (TSHR) signaling pathway - wild type cell line counter screen (AID 1259384; calls by dose curve)
Procedure, shortened: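 Counter screen in untransfected Hek293: compounds (15-point titration, triplicate) plus phosphodiesterase inhibitor Ro20-1724 added after 18 h plating; 30 min RT. Intracellular cAMP via competitive d2/cryptate immunoassay, 1 h incubation.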

[15] = molecular target: Thyrotropin receptor (Homo sapiens) (UniProt P16473); assay: qHTS assay to identify small molecule antagonists of the thyroid stimulating hormone receptor (TSHR) signaling pathway (AID 1259385; calls by dose curve; note: nearly all actives have a fitted effect of over 20% in size)
Procedure, shortened: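 Antagonist mode: compound-treated TSHR-expressing HEK293 cells were stimulated with 1.5 ng/mL TSH (final) in presence of Ro20-1724 for 30 min at RT. HTRF cAMP detection after 1 h; each compound tested at 15 concentrations, triplicate.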

[16] = qHTS assay to identify small molecule antagonists of the sonic hedgehog signaling (Shh) pathway (AID 1259369; calls by dose curve; note: nearly all actives have a fitted effect of over 45% in size; note: potency is the fitted concentration of half-maximal effect)
Procedure, shortened: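 NIH/3T3-derived 3T3Gli1-Luc cells with stably integrated Gli1-Luc reporter were preincubated 4hr at 37 C, then given compounds in DMSO plus Shh conditioned medium and incubated 24hr. Firefly luciferase luminescence read after 30min reagent at room temperature.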

Sequence of Estrogen receptor (Homo sapiens) (P03372 whole entry, looked up): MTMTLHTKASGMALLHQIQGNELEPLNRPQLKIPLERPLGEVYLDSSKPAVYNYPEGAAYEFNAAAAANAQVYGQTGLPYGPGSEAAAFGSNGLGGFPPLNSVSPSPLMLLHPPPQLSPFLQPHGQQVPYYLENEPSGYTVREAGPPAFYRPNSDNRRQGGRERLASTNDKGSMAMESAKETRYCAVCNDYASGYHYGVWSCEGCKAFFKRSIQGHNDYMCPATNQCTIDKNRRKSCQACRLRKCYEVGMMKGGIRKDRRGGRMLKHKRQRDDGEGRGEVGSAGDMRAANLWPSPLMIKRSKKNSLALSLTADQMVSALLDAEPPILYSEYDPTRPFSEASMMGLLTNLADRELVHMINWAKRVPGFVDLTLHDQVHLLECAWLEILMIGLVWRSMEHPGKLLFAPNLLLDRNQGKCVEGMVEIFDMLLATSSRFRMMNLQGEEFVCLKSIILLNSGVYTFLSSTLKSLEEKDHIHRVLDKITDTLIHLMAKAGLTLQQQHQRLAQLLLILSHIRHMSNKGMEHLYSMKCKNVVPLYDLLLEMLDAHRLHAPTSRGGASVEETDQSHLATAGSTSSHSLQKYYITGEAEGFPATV
Sequence of Estrogen receptor beta (Homo sapiens) (Q92731 whole entry, looked up): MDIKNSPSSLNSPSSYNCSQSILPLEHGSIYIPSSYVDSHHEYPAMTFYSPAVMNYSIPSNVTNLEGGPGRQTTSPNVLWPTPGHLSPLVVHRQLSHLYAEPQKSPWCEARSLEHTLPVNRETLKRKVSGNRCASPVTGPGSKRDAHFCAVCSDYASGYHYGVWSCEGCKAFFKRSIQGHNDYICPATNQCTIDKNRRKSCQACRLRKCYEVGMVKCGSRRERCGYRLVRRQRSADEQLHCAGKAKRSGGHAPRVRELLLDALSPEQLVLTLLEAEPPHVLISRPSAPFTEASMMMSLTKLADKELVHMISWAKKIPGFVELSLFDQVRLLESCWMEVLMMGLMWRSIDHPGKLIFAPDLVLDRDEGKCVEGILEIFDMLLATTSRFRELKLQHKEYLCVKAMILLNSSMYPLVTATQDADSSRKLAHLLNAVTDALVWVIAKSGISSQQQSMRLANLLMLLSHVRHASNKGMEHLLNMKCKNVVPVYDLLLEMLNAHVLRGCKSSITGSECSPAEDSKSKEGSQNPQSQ
Sequence of Thyrotropin receptor (Homo sapiens) (P16473 whole entry, looked up): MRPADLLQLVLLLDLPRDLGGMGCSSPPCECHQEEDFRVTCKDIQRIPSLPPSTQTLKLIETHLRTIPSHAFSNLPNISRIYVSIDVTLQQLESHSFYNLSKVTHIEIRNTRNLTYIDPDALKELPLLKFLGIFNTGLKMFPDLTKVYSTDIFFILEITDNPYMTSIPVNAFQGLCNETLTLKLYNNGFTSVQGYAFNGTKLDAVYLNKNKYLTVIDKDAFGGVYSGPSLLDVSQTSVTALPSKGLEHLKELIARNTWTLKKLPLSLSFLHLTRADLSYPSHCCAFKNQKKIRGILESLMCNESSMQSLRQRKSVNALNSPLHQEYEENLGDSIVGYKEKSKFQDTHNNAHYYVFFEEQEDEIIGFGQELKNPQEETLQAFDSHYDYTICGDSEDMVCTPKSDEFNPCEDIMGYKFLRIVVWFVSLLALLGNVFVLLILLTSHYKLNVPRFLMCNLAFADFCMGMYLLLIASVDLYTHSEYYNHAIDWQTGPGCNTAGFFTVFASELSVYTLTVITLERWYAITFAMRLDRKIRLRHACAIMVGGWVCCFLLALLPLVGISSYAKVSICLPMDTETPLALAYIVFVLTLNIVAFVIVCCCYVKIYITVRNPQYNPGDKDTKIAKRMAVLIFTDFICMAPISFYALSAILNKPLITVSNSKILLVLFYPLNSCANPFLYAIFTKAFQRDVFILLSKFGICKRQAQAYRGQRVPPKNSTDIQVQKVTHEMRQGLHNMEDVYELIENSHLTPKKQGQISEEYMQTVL

C=CCOCC(O)CO (stereo unspecified)
outcome [1]: inactive | outcome [2]: inactive | Potency [3]: inactive | outcome [4]: inactive | Potency [5]: inactive | Potency [6]: inactive | outcome [7]: inactive | Potency [8]: inactive | Potency [9]: inactive | Potency [10]: inactive | Potency [11]: inactive | outcome [12]: inactive | outcome [13]: inactive | outcome [14]: inactive | outcome [15]: inactive

CCC(=O)OCc1ccccc1
outcome [1]: inactive | outcome [2]: inactive | Potency [3]: inactive | outcome [4]: inactive | Potency [5]: inactive | Potency [6]: inactive | outcome [7]: inactive | Potency [8]: inactive | Potency [9]: inactive | Potency [10]: inactive | Potency [11]: inactive | outcome [12]: inactive | outcome [14]: inactive | outcome [15]: inactive

CN1CCC(=C2c3ccccc3CCc3cccnc32)CC1
outcome [1]: inactive | outcome [2]: inactive | Potency [3]: inactive | outcome [4]: inactive | outcome [7]: inactive | Potency [16]: 13.3 µM (active) | Potency [8]: inactive | Potency [9]: inactive | Potency [10]: inactive | Potency [11]: inactive | outcome [12]: inactive | outcome [13]: inactive | outcome [14]: inactive | outcome [15]: inactive

CCOc1ccccc1OCC
outcome [1]: inactive | outcome [2]: inactive | Potency [3]: inactive | outcome [4]: inactive | Potency [5]: inactive | Potency [6]: inactive | outcome [7]: inactive | Potency [16]: inactive | Potency [8]: inactive | Potency [9]: inactive | Potency [10]: inactive | Potency [11]: inactive | outcome [12]: inactive | outcome [14]: inactive | outcome [15]: inactive

CCCCCCC1CCC(=O)O1 (stereo unspecified)
outcome [1]: inactive | outcome [2]: inactive | Potency [3]: inactive | outcome [4]: inactive | Potency [5]: inactive | Potency [6]: inactive | outcome [7]: inactive | Potency [8]: inactive | Potency [9]: inactive | Potency [10]: inactive | Potency [11]: inactive | outcome [12]: inactive | outcome [13]: inactive | outcome [14]: inactive | outcome [15]: inactive

CCCn1cc[n+](C)c1C
outcome [1]: inactive | outcome [2]: inactive | Potency [3]: inactive | outcome [4]: inactive | Potency [5]: inactive | Potency [6]: inactive | outcome [7]: inactive | Potency [10]: inactive | Potency [11]: inactive | outcome [12]: inactive

CCN(C=O)CC
outcome [1]: inactive | outcome [2]: inactive | Potency [3]: inactive | outcome [4]: inactive | Potency [5]: inactive | Potency [6]: inactive | outcome [7]: inactive | Potency [16]: inactive | Potency [8]: inactive | Potency [9]: inactive | Potency [10]: inactive | outcome [12]: inactive | outcome [14]: inactive

O=C1c2ccccc2C(=O)c2cc(O)ccc21
outcome [1]: inactive | outcome [2]: inactive | Potency [3]: 7.7 µM (active) | outcome [4]: inactive | Potency [5]: inactive | Potency [6]: inactive | outcome [7]: inactive | Potency [16]: inactive | Potency [8]: 5.45 µM (active) | Potency [11]: inactive | outcome [12]: inactive | outcome [14]: inactive

Cc1cc(C)c(N=Nc2c(O)c(S(=O)(=O)O)cc3cc(S(=O)(=O)O)ccc23)cc1C
activity change, negative = cytotoxicity [1]: -12.4% [at 8.39 µM] | viability change, negative = cytotoxic [2]: -3.59% [at 8.39 µM] | activity change, negative = inhibition [3]: -2.59% [at 8.39 µM] | activity change, negative = cytotoxicity [4]: -2.91% [at 8.39 µM] | viability change, negative = cytotoxic [5]: -2.37% [at 8.39 µM] | viability change, negative = cytotoxic [6]: -9.99% [at 8.39 µM] | activity change [7]: -1.73% [at 8.39 µM] | activity change, negative = inhibition [16]: 9.78% [at 8.39 µM] | activity change, negative = cytotoxicity [10]: -11.3% [at 8.39 µM] | activity change, negative = cytotoxicity [11]: -5.12% [at 8.39 µM] | activity change, negative = cytotoxicity [12]: 8.89% [at 8.39 µM] | activation [13]: -2.23% [at 8.39 µM] | cAMP activity change [14]: 2.77% [at 8.39 µM] | activity change, negative = inhibition [15]: -1.06% [at 8.39 µM]

C1CCC2(CCCCO2)OC1
outcome [1]: inactive | outcome [2]: inactive | Potency [3]: inactive | outcome [4]: inactive | Potency [5]: inactive | Potency [6]: inactive | outcome [7]: inactive | Potency [16]: inactive | Potency [8]: inactive | Potency [10]: inactive | Potency [11]: inactive | outcome [13]: inactive | outcome [14]: inactive | outcome [15]: inactive
